Screening results deposited in PubChem BioAssay by National Center for Advancing Translational Sciences (NCATS).
IMPase cell inh = qHTS Assay for Identifying the Cell-Membrane Permeable IMPase Inhibitors. CHO-M1 cells, IP1 accumulation, HTRF TR-FRET ratio. inhibition (IP1 accumulation), % at 46.1 µM. 120,000 tested, under 10 active; active = well fitted curve in the direction sought with a large enough effect in the signal ratio, not every such curve was filed as active; inconclusive = small, poorly fitted or top-dose-only effect, or a change in a side signal; inactive = no such curve, though single readings can be large or run the other way; the % refers to the signal ratio;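 note: cells stimulated with carbachol in lithium chloride buffer; plate controls were DMSO basal wells for no effect and reference inhibitor wells for full effect; higher means more IMPase inhibition seen as more IP1 and lower FRET ratio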
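CHO-M1, 2000 cells/well, cultured 16–30 h; cpd up to 46 uM; carbachol (50 uM solution, stimulation buffer w/ 50 mM LiCl, pH 7.4), 30 min 37C; IP-One TR-FRET, 10 min RT; Ex 320/Em 665, 620; Hill-fit AC50.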
ALDH1A1 inh = qHTS Assay for Inhibitors of Aldehyde Dehydrogenase 1 (ALDH1A1); Aldehyde dehydrogenase 1A1 (Homo sapiens), P00352; Purified ALDH1A1, NADH fluorescence, propionaldehyde substrate; Potency, µM (titrated, usually from 75.3 µM), without a hit: at the top dose activity, negative = inhibition, most hits filed as inhibitors; 7.3% of 220,000 active;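 note: potency is the fitted concentration of half-maximal effect; plate controls were no enzyme wells and a reference inhibitor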
Target sequence (P00352 whole entry, looked up): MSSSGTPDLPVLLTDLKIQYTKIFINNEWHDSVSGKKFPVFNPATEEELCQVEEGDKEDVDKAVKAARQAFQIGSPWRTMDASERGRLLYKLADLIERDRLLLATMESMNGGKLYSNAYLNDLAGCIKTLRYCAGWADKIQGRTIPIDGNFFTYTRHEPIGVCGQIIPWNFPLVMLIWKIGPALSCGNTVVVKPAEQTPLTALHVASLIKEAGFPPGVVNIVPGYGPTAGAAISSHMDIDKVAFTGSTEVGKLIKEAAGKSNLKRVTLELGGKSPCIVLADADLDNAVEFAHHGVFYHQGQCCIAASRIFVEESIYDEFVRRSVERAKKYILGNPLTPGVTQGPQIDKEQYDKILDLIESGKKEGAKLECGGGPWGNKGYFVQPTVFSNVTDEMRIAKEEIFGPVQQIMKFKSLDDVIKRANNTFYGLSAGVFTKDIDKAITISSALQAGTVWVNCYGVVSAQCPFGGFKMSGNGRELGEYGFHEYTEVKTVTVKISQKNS
PNC assembly inh = High Content Assay for Compounds that inhibit the Assembly of the Perinucleolar Compartment. 3.1% of 140,000 active. AID 2417, 2010. activity change (PNC), negative = inhibition, % at 10 µM. PC3M PTB-GFP, PNC prevalence imaging, 16 h; stronger effect = lower value;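 active = readout at or below -70, meaning at least 70% loss of cells showing the perinucleolar compartment, a nuclear body marking cancer cells; inconclusive = readout between -30 and a set limit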;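 note: plate controls were DMSO wells for no effect and camptothecin positive control wells for full effect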
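PC3M cells stably expressing PTB-GFP, 750–1000 cells/well, treated 16 h at 37 °C with compound (23 nl of library stock), in duplicate. After paraformaldehyde fixation and Hoechst stain, imaged at 20x; PNC prevalence scored by image analysis.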
HPGD inh = qHTS Assay for Inhibitors of HPGD (15-Hydroxyprostaglandin Dehydrogenase); purified HPGD, NADH fluorescence kinetic, PGE2 substrate; Potency, µM, inactives show at the top dose activity change, negative = inhibition, hits mostly inhibitors; 4.3% of 150,000 active; note: potency is the fitted concentration of half-maximal effect
Target sequence (P15428 whole entry, looked up): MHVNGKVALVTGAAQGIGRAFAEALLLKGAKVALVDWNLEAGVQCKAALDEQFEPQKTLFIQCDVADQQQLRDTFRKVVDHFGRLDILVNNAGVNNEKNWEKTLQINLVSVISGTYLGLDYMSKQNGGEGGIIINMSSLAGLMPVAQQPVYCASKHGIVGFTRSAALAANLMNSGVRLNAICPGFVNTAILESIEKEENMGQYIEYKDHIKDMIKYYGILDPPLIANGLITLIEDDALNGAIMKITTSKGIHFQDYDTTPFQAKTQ
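20 nM HPGD preincubated 15 min at room temperature with compound in 50 mM Tris-HCl pH 8, 0.01% Tween 20. Started with 1 mM NAD+ and 30 uM prostaglandin E2; NADH fluorescence (360/450 nm) read 5 times over 30-s intervals, last minus first.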
IMPase Li inh = qHTS Assay for Identifying the Cell-Membrane Permeable IMPase Inhibitors: Potentiation with Lithium; CHO-M1 cells, IP1 TR-FRET (IP-One), carbachol + lithium; Potency, µM (doses to about 59.4 µM), without a hit: top-dose activity, negative = IMPase inhibition, most hits filed as inhibitors; 0.35% of 210,000 active; AID 1457, 2008; active = well fitted inhibition curve with a large enough effect; inconclusive = small, poorly fitted or top-dose-only effect; inactive = no such curve, though single readings can be large or run the other way;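 note: IP1 builds up when IMPase is blocked and the TR-FRET signal falls; potency is the fitted concentration of half-maximal effect; plate controls were basal vehicle for no effect and high inhibitor control for full effect; nearly all actives have a fitted effect of over 50% in size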
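Test compounds were applied to CHO-M1 cells previously cultured for 16–30 h at 2000 per well. A small lithium amount accompanied them; after 30 min at 37C, IP1 was quantified by TR-FRET.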
* = called active by the depositor; ? = inconclusive; nt = no result given; [ ] = remark or other dose. Shown are actives, neighbours in structure and some others; about 11% of the full set was active somewhere. Unless noted, calls come from the whole dose curve; as a rule, active = well fitted inhibition curve with a large enough effect (not every such curve was filed as active); inconclusive = small, poorly fitted or top-dose-only effect, or another doubt; inactive = no such curve, though single readings can be large or run the other way. Unless noted, % is set by controls: 0 for no effect and ±100 for the full control effect.

SMILES	IMPase cell inh	ALDH1A1 inh	PNC assembly inh	HPGD inh	IMPase Li inh
COc1ccc(/C(C)=N\NS(C)(=O)=O)c(OC)c1	nt	7.6%	-83.7*	?	0.2%
Cc1ccccc1OCCC(=O)OCC(=O)Nc1cc(S(=O)(=O)N2CCOCC2)ccc1Cl	nt	2.51µM*	nt	nt	10.2%
CCOc1ccc(NC(=O)C(c2ccccn2)N(C(=O)CCl)c2ccc(F)cc2)cc1 (centres undefined)	0.5	11.2µM*	-16.5	1.0%	3.1%
CCOC(=O)c1sc(NC(=O)c2cc(-c3ccc(C)cc3)nc3ccccc23)c(C#N)c1C	6.5	?	50.9	22.4µM*	25.0%[38.3 µM]
Cc1cccc(CN(CC(=O)N/N=C/c2cccs2)S(=O)(=O)c2ccc(Cl)cc2)c1	13.4	0.5%	?	-10.2%	25.2%[38.3 µM]
O=C1CC(Sc2nnnn2-c2ccccc2)C(=O)N1c1cccc(Cl)c1 (centres undefined)	-2.0[1.84 µM]	0.794µM*	38.5	31.6µM*	9.9%[38.3 µM]
COc1cc(/C=C2\SC(=O)NC2=O)ccc1Oc1ccc([N+](=O)[O-])cc1[N+](=O)[O-]	nt	?	nt	nt	13.6%
Cc1ccc(/C(O)=C2\C(=O)C(=O)N(c3cc(C)on3)C2c2cccc(Br)c2)cc1 (centres undefined)	-9.6	?	-6.3	-16.1%	?
O=S(=O)(c1ccc2c(c1)oc1ccccc12)N1CCOCC1	-8.6	-5.5%	-80.6*	-7.6%	6.3%[38.3 µM]
O=C(c1cccc2ccccc12)N1CCN(c2ccc([N+](=O)[O-])c(N3CCOCC3)c2)CC1	-9.9	10µM*	-19.5	-18.9%	8.6%
CC(=O)c1c(N2CCOCC2)nc(=S)n(-c2ccccc2)c1C	6.0	2.9%	?	-4.0%	33.8%[38.3 µM]
O=C(CCCC(=O)OCC(Cl)=C(Cl)Cl)Nc1ccccc1	-0.9	-3.5%	-18.0	25.1µM*	-1.7%
CCc1cccc(CC)c1N(COC)C(=O)Cn1c(C)nc2ccccc21	9.2	nt	nt	nt	nt
Cn1c(Br)nc2c1c(=O)n(CC(O)COc1ccccc1)c(=O)n2C (centres undefined)	5.0	6.4%	-2.1	-9.4%	6.4%[38.3 µM]
COc1ccc(S(=O)(=O)c2c(C)c(NS(=O)(=O)c3ccccc3)cc(C)c2O)cc1	nt	8.91µM*	nt	nt	14.2%
Oc1ccc(Cl)cc1C1=Nc2ccccc2N=C(c2ccco2)C1	8.0	7.3%	-100.0*	-13.4%	?
O=C(Cn1ncc(Cl)c(Cl)c1=O)N1CCN(Cc2ccccc2)CC1	nt	28.2µM*	nt	nt	6.9%
Cc1ccc(-c2nc3s/c(=C\c4ccco4)c(=O)n3n2)cc1	?	5.7%	-12.5	-7.3%	-15.3%[38.3 µM]
Fc1ccc(N2CCN(c3nc(-c4ccco4)cc(C(F)(F)F)n3)CC2)cc1	-4.6	4.9%	23.4	-17.1%	-0.6%[38.3 µM]
Cc1ccc(Cn2cc(/C=N/Nc3ccc([N+](=O)[O-])cn3)c3ccccc32)cc1	10.7	10µM*	?	-15.6%	7.4%
CC1CCN(C(=O)COc2ccccc2F)CC1	5.7	-5.9%	28.9	25.1µM*	-5.4%[38.3 µM]
C=CCOn1c(=O)c(-c2cc3ccccc3o2)[n+]([O-])c2ccccc21	0.8	8.1%	-14.6	nt	nt
Cc1csc2c(N3CCN(C(=O)c4ccc(C(C)(C)C)cc4)CC3)ncnc12	nt	15.8µM*	nt	nt	nt
CCCCc1nnc(NC(=O)CSc2nc(=O)cc(N)n2-c2cccc(C)c2)s1	1.4	-2.0%	-81.3*	-9.7%	21.4%[38.3 µM]
CCCSc1nnc(NC(=O)Nc2ccc(F)cc2)s1	15.3	-5.5%	-82.5*	-0.2%	26.6%[38.3 µM]
SMILES	IMPase cell inh	ALDH1A1 inh	PNC assembly inh	HPGD inh	IMPase Li inh
CCC(=O)N1CCc2cc(S(=O)(=O)N(C)c3cccc(C)c3)ccc21	-13.1	nt	nt	nt	nt
O=C(c1ccccc1)N1CCN(c2ccc([N+](=O)[O-])c(NCc3cccnc3)c2)CC1	3.4	11.2µM*	-26.3	-10.0%	7.7%
CCOc1ccc(-n2nnnc2SCC(=O)N2CCOCC2)cc1	-0.1	-2.3%	?	-5.9%	1.4%
O=C1CCCc2c1cc(C(=O)O)c(=O)n2-c1ccccc1	nt	0.9%	nt	nt	1.7%
COc1ccc(C(O)(CCc2ccccc2)CCN2CCCCC2)cc1 (centres undefined)	nt	2.24µM*	nt	nt	12.3%
O=C(CSc1ccccc1Cl)N1CCC(c2nc3ccccc3s2)CC1	5.4	12.6µM*	-6.6	-4.0%	6.2%[38.3 µM]
O=C(CN1C(=O)/C(=C\c2ccc(F)cc2)Oc2ccccc21)NCc1ccco1	-3.9	?	15.4	?	-11.7%
CCCSc1nnc2n(-c3ccc(OC)cc3)c(=O)c3c4c(sc3n12)COC(C(C)C)C4 (centres undefined)	-0.9	nt	nt	nt	nt
O=C(NCc1ccc2c(c1)OCO2)C1CCC(CNS(=O)(=O)c2ccccc2)CC1 (centres undefined)	-0.6	6.31µM*	320.4	-25.5%	1.7%
CCOC(=O)c1ccccc1NC(=O)CSc1nccn1C	-3.8	-11.5%	-100.0*	-10.3%	0.0%
COc1ccccc1NC(=S)NNC(=O)c1ccncc1	nt	-1.0%	nt	nt	11.9%
N#CC1(c2ccc(NC(=O)c3ccccc3)cc2)CCCC1	9.2	4.47µM*	?	-24.1%	3.8%[38.3 µM]
CN1CCN(NC(=O)CN2C(=O)/C(=C/c3c(Cl)cccc3Cl)SC2=S)CC1	2.8	-6.3%	7.3	-18.6%	10.1%[38.3 µM]
CN(C)C(=O)c1ccc(-c2nnc(NCc3ccccc3)c3ccccc23)cc1	-2.2	?	24.1	2.51µM*	10.4%
CCOC(=O)C1(C)C=C(Nc2cccc(C(=O)O)c2)C(=O)N1c1cccc(C(=O)O)c1 (centres undefined)	5.6	nt	nt	nt	nt
C=CCN(CC=C)S(=O)(=O)c1ccc(NC(=O)COc2ccccc2OC)cc1	12.7	10.3%	-87.6*	-3.2%	7.3%
Cc1ccc(/C=c2\sc3nc(-c4ccccc4Br)nn3c2=O)o1	-15.2	12.6µM*	?	20µM*	15.8%[38.3 µM]
CCOC(=O)CCN1C(=O)[C@H]2[C@H]3[C@H](O)[C@H](O)C/C(=N/OCC(C)C)[C@H]3CC[C@@H]2C1=O	nt	4.4%[13.5 µM]	nt	nt	nt
O=Cc1ccc(-n2cccn2)cc1	nt	?	nt	nt	-18.8%
Cc1nn(-c2ccc3ccccc3c2)c(=O)c2ccccc12	nt	20µM*	nt	nt	10.2%
CCCCn1nnnc1SCC(=O)c1cc(Cl)ccc1OC	-1.6	5.01µM*	63.6	-25.6%	-2.4%[38.3 µM]
CCOC(=O)N(C)OC(=O)Nc1ccc(Cl)c(Cl)c1	0.1	3.98µM*	-1.0	?	-2.4%[38.3 µM]
Cc1no[n+]([O-])c1COc1ccc(/C=C(\C#N)C(N)=O)cc1	nt	10µM*	68.7	-17.5%	10.7%
COc1cc(C)nc(NS(=O)(=O)c2ccc(C)cc2)n1	0.1	4.8%	19.1	-7.6%	49.5%[38.3 µM]
COc1ccc(-n2nnc3c(=O)n(Cc4cccc(C)c4)cnc32)cc1	9.3	-14.7%	-28.3	15.8µM*	12.2%[38.3 µM]
